In PubChem BioAssay AID1159580 (chemical genetic matrix, 2015):
The campaign covered roughly 5,500 compounds. About 2,000 (36%) were called active. Not shown: some 18% with an inconclusive outcome. Cut-off read from the data, not from the text of the source: active = normalized growth mostly below about 0.91 (no sharp cut-off); inconclusive = no clear call, values can overlap the other calls; inactive = mostly above about 0.92. Some of the results follow.

Experiment: chemical genetic growth profiling, strain panel (AID 1159580);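 note: tested at 20 µM; growth read once vehicle control cultures reached saturation at 30 °C; 1 = growth at the plate median or of vehicle wells; lower values mean less growth of the strain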
Conditions: growth OD

Measured: normalized growth

COc1ccc(CCN2CCC(Nc3nc4ccccc4n3Cc3ccc(F)cc3)CC2)cc1
active: S. cerevisiae deletion strains, locus YLR320W, strain mms22, stronger effect = lower value 0.85 | S. cerevisiae deletion strains, locus YLR370C, strain arc18, stronger effect = lower value 0.892 | S. cerevisiae deletion strains, locus YMR058W, strain fet3, stronger effect = lower value 0.865 | S. cerevisiae deletion strains, locus YOR001W, strain rrp6, stronger effect = lower value 0.881 | S. cerevisiae deletion strains, locus YOR270C, strain vph1, stronger effect = lower value 0.607 | S. cerevisiae deletion strains, locus YOR290C, strain snf2, stronger effect = lower value 0.633
inactive: S. cerevisiae deletion strains, locus YJR066W, strain TOR1, stronger effect = lower value 0.931 | S. cerevisiae deletion strains, locus YKL009W, strain mrt4, stronger effect = lower value 0.99 | S. cerevisiae deletion strains, locus YKL068W, stronger effect = lower value 0.991 | S. cerevisiae deletion strains, locus YKL085W, strain MDH1 (second series), stronger effect = lower value 1.04 | S. cerevisiae deletion strains, locus YKL085W, strain MDH1, stronger effect = lower value 1.04 | S. cerevisiae deletion strains, locus YKL160W, strain elf1, stronger effect = lower value 0.961 | S. cerevisiae deletion strains, locus YKL190W, strain CNB1, stronger effect = lower value 0.992 | S. cerevisiae deletion strains, locus YKR001C, strain vps1, stronger effect = lower value 0.999 | S. cerevisiae deletion strains, locus YKR026C, strain gcn3, stronger effect = lower value 0.945 | S. cerevisiae deletion strains, locus YKR091W, strain srl3, stronger effect = lower value 0.987 | S. cerevisiae deletion strains, locus YLL001W, strain dnm1, stronger effect = lower value 0.954 | S. cerevisiae deletion strains, locus YLL026W, stronger effect = lower value 0.974 | S. cerevisiae deletion strains, locus YLL041C, strain sdh2, stronger effect = lower value 0.969 | S. cerevisiae deletion strains, locus YLR027C, strain aat2, stronger effect = lower value 0.978 | S. cerevisiae deletion strains, locus YLR039C, strain RIC1, stronger effect = lower value 1.19 | S. cerevisiae deletion strains, locus YLR058C, strain SHM2, stronger effect = lower value 0.974 | S. cerevisiae deletion strains, locus YLR102C, strain apc9, stronger effect = lower value 0.991 | S. cerevisiae deletion strains, locus YLR113W, strain HOG1, stronger effect = lower value 0.976 | S. cerevisiae deletion strains, locus YLR221C, strain rsa3, stronger effect = lower value 0.951 | S. cerevisiae deletion strains, locus YLR258W, strain gsy2, stronger effect = lower value 0.962 | S. cerevisiae deletion strains, locus YLR262C, strain YPT6 (second series), stronger effect = lower value 1.05 | S. cerevisiae deletion strains, locus YLR262C, strain YPT6, stronger effect = lower value 1.21 | S. cerevisiae deletion strains, locus YLR268W, strain sec22, stronger effect = lower value 0.969 | S. cerevisiae deletion strains, locus YLR330W, strain CHS5, stronger effect = lower value 0.995 | S. cerevisiae deletion strains, locus YLR342W, strain FKS1 (second series), stronger effect = lower value 0.945 | S. cerevisiae deletion strains, locus YLR342W, strain FKS1, stronger effect = lower value 0.969 | S. cerevisiae deletion strains, locus YLR357W, strain rsc2, stronger effect = lower value 0.986 | S. cerevisiae deletion strains, locus YLR371W, strain rom2, stronger effect = lower value 0.986 | S. cerevisiae deletion strains, locus YLR384C, strain iki3, stronger effect = lower value 1 | S. cerevisiae deletion strains, locus YLR418C, strain cdc73, stronger effect = lower value 0.943 | S. cerevisiae deletion strains, locus YML016C, strain PPZ1, stronger effect = lower value 0.979 | S. cerevisiae deletion strains, locus YML032C, strain rad52, stronger effect = lower value 0.955 | S. cerevisiae deletion strains, locus YML120C, strain ndi1, stronger effect = lower value 0.978 | S. cerevisiae deletion strains, locus YML124C, strain tub3, stronger effect = lower value 0.991 | S. cerevisiae deletion strains, locus YMR078C, strain ctf18, stronger effect = lower value 0.987 | S. cerevisiae deletion strains, locus YMR125W, strain sto1, stronger effect = lower value 0.964 | S. cerevisiae deletion strains, locus YMR129W, stronger effect = lower value 0.995 | S. cerevisiae deletion strains, locus YMR205C, strain PFK2, stronger effect = lower value 0.908 | S. cerevisiae deletion strains, locus YMR223W, strain ubp8, stronger effect = lower value 0.988 | S. cerevisiae deletion strains, locus YMR231W, strain pep5, stronger effect = lower value 0.997 | S. cerevisiae deletion strains, locus YMR263W, strain SAP30, stronger effect = lower value 0.997 | S. cerevisiae deletion strains, locus YMR307W, strain GAS1, stronger effect = lower value 0.894 | S. cerevisiae deletion strains, locus YNL067W, strain RPL9B, stronger effect = lower value 0.982 | S. cerevisiae deletion strains, locus YNL071W, strain lat1, stronger effect = lower value 0.959 | S. cerevisiae deletion strains, locus YNL128W, strain TEP1, stronger effect = lower value 0.984 | S. cerevisiae deletion strains, locus YNL153C, strain GIM3, stronger effect = lower value 1 | S. cerevisiae deletion strains, locus YNL183C, strain NPR1, stronger effect = lower value 0.946 | S. cerevisiae deletion strains, locus YNL209W, strain ssb2, stronger effect = lower value 0.962 | S. cerevisiae deletion strains, locus YNL233W, strain BNI4, stronger effect = lower value 0.959 | S. cerevisiae deletion strains, locus YNL250W, strain rad50, stronger effect = lower value 0.988 | S. cerevisiae deletion strains, locus YNL271C, strain bni1, stronger effect = lower value 0.982 | S. cerevisiae deletion strains, locus YNL298W, strain CLA4, stronger effect = lower value 0.987 | S. cerevisiae deletion strains, locus YNL307C, strain MCK1, stronger effect = lower value 0.969 | S. cerevisiae deletion strains, locus YNL322C, strain KRE1 (second series), stronger effect = lower value 0.991 | S. cerevisiae deletion strains, locus YNR049C, strain mso1, stronger effect = lower value 0.96 | S. cerevisiae deletion strains, locus YNR052C, strain pop2, stronger effect = lower value 0.982 | S. cerevisiae deletion strains, locus YOL006C, strain TOP1, stronger effect = lower value 0.759 | S. cerevisiae deletion strains, locus YOL012C, strain htz1 0.955 | S. cerevisiae deletion strains, locus YOL147C, strain pex11, stronger effect = lower value 0.99 | S. cerevisiae deletion strains, locus YOR061W, strain CKA2, stronger effect = lower value 0.969 | S. cerevisiae deletion strains, locus YOR069W, strain VPS5, stronger effect = lower value 0.993 | S. cerevisiae deletion strains, locus YOR070C, strain gyp1, stronger effect = lower value 0.944 | S. cerevisiae deletion strains, locus YOR080W, strain dia2, stronger effect = lower value 1 | S. cerevisiae deletion strains, locus YOR083W, strain WHI5, stronger effect = lower value 0.927 | S. cerevisiae deletion strains, locus YOR106W, strain vam3, stronger effect = lower value 0.969 | S. cerevisiae deletion strains, locus YOR136W, strain idh2, stronger effect = lower value 0.98 | S. cerevisiae deletion strains, locus YOR144C, strain elg1, stronger effect = lower value 0.986 | S. cerevisiae deletion strains, locus YOR184W, strain ser1, stronger effect = lower value 0.953 | S. cerevisiae deletion strains, locus YOR231W, strain MKK1, stronger effect = lower value 0.973 | S. cerevisiae deletion strains, locus YOR265W, strain rbl2, stronger effect = lower value 0.993 | S. cerevisiae deletion strains, locus YOR316C, strain cot1, stronger effect = lower value 0.994 | S. cerevisiae deletion strains, locus YPL051W, strain arl3, stronger effect = lower value 0.968 | S. cerevisiae deletion strains, locus YPL078C, strain atp4, stronger effect = lower value 0.975 | S. cerevisiae deletion strains, locus YPL106C, strain sse1, stronger effect = lower value 0.894 | S. cerevisiae deletion strains, locus YPL240C, strain hsp82, stronger effect = lower value 0.986 | S. cerevisiae deletion strains, locus YPL241C, strain CIN2, stronger effect = lower value 0.992 | S. cerevisiae deletion strains, locus YPL256C, strain CLN2, stronger effect = lower value 0.982 | S. cerevisiae deletion strains, locus YPR119W, strain clb2, stronger effect = lower value 0.988 | S. cerevisiae deletion strains, locus YPR141C, strain kar3, stronger effect = lower value 0.991 | S. cerevisiae deletion strains, locus YPR163C, strain tif3, stronger effect = lower value 0.988 | S. cerevisiae deletion strains, locus YPR167C, strain met16, stronger effect = lower value 0.976 | S. cerevisiae deletion strains, strain wtn01, stronger effect = lower value 0.974 | S. cerevisiae strains, strain wild type, stronger effect = lower value 0.986
